# From PubChem BioAssay (NCATS)
# “And” between values parts separate entries of the source, which are not always exact repeats. Equal entries are not always repeated. Inconclusive results are not listed. The source made the active and inactive calls. Unless noted, the rule behind the calls is not given here.
# Test system: not listed separately
# Assay: qHTS assay to identify inhibitors of the type 1 interferon - major histocompatibility complex class I in skeletal muscle: Counter screen cell viability and HiBit confirmation (AID 1347412; active = well fitted inhibition curve with a large enough effect; note: % is set by controls: 0 for no effect and ±100 for the full control effect; nearly all actives have a fitted effect of over 60% in size)
# Conditions: iHSKM muscle cells + IFN-b, HiBiT or CellTiter-Glo, 24 h; Viability; at 45.9 µM (top of the series)
# Method in brief: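 CRISPR HLA-B*08:01-HiBit immortalized human myoblasts (C25cl48) stimulated with 4 ng/ml IFN-beta and compounds (12-point 1:3, top 46 uM final) for 24 h at 37 C. Duplicate plates read by HiBit lytic luminescence or CellTiter Glo ATP.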
row,Structure (SMILES),"activity change, negative = inhibition"
1,CC(C)[C@]12O[C@H]1[C@@H]1O[C@]13[C@]1(O[C@H]1C[C@H]1C4=C(CC[C@@]13C)C(=O)OC4)[C@@H]2O,-10.5% (inactive)
2,CN[C@@H]1C[C@@H](c2ccc(Cl)c(Cl)c2)c2ccccc21,-20.4% (inactive)
3,CCCCCC[C@H]1C(=O)O[C@H](C)[C@H](NC(=O)c2cccc(NC=O)c2O)C(=O)O[C@@H](C)[C@@H]1OC(=O)CC(C)C,-10.9% (inactive)
4,CC[C@@]1(O)C(=O)OCc2c1cc1n(c2=O)Cc2cc3ccccc3nc2-1,-5.85% (inactive) and -9.34% (inactive)

# Molecular target: Nuclear receptor subfamily 1 group I member 2 (Rattus norvegicus) (UniProt Q9R1A7)
# Sequence (Q9R1A7 whole entry, looked up): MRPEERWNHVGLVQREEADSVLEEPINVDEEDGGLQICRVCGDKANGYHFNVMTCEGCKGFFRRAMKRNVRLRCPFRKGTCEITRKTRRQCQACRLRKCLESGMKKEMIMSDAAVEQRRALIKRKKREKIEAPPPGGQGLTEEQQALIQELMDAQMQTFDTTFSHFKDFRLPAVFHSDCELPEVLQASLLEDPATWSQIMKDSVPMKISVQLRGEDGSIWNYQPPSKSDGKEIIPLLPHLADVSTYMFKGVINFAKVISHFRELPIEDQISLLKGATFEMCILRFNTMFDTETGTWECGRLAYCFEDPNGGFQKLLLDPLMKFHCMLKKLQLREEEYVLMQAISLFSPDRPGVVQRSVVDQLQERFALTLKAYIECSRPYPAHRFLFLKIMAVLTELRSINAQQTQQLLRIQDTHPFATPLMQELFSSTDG
# Assay: qHTS assay for small molecule activators of the rat pregnane X receptor (rPXR) signaling pathway (AID 651751); note: 0% is about no effect
# Conditions: rPXR reporter cells, luciferase (One-Glo), 24 h
row,Structure (SMILES),max response
1,CN(C)NC(=O)CCC(=O)O,-0.418% (inactive) and -0.734% (inactive)
2,CC(C)(O)C(=O)Nc1ccc([N+](=O)[O-])c(C(F)(F)F)c1,-13.9% (inactive)
3,O=C(O)COc1nc(Cl)c(Cl)cc1Cl,-1.37% (inactive)
4,CCCCOC(=O)c1ccccc1C(=O)OCc1ccccc1,7.11% (inactive) and 9.37% (inactive)
5,CN(C)[C@@H]1C(=O)C(C(N)=O)=C(O)[C@@]2(O)C(=O)C3=C(O)c4c(O)cccc4[C@@](C)(O)[C@H]3[C@H](O)[C@@H]12,4.53% (inactive) and -0.0906% (inactive) and -2.17% (inactive)
6,Nc1ccc(Sc2ccc(N)cc2)cc1,10.3% (inactive) and 6.87% (inactive)
7,O=S(=O)(O)C(F)(F)C(F)(F)C(F)(F)C(F)(F)F,-0.463% (inactive) and -1.11% (inactive)
8,CCOP(=O)(NC(C)C)Oc1ccc(SC)c(C)c1 (centres undefined),6.18% (inactive) and 2.21% (inactive)
9,CCCCCCCCCC(CC)c1ccc(S(=O)(=O)O)cc1 (centres undefined),0.683% (inactive) and -5.48% (inactive)
10,CCCCCCCCc1ccc(O)cc1,3.32% (inactive) and -2.12% (inactive)
